Reference: PubChem BioAssay (EPA / NIEHS)
Some structures have more than one record in an assay (separate samples or runs), and their calls can disagree. Calls of active or inactive are those of the source. The calls were made as follows: active = hit-call score of the fitted dose curve at least 0.9, where 1 is the maximum; inactive = score below 0.9.

Legend:
[1] = read-out: Human Leukocyte Antigen - DR isotype (HLADR), HLA-DRA (gene 3122); assay: BSK_3C_HLADR: BioMAP Diversity Plus: 3C Assay for Human Leukocyte Antigen - DR isotype (HLADR) Biomarker Activity (AID 2283019); conditions: primary human endothelial cells (HUVEC); actives raise or lower the signal
How it was run: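 ELISA readout of surface HLA-DR on human umbilical vein endothelium, taken 24 h after chemical treatment. Gain- and loss-of-signal were both fitted relative to DMSO.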

[2] = read-out: Interleukin-8 (IL8), CXCL8 (gene 3576); assay: BSK_3C_IL8: BioMAP Diversity Plus: 3C Assay for Interleukin-8 (IL8) Biomarker Activity (AID 2283020); conditions: primary human endothelial cells (HUVEC); actives raise or lower the signal
How it was run: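 Primary human umbilical vein endothelial cells were dosed for 24 h. IL-8 was quantified by ELISA and fitted bidirectionally against DMSO. Cytotoxicity was assessed in parallel cultures by SRB staining at 560 nm.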

[3] = read-out: Monokine induced gamma interferon (MIG), CXCL9 (gene 4283); assay: BSK_3C_MIG: BioMAP Diversity Plus: 3C Assay for Monokine induced gamma interferon (MIG) Biomarker Activity (AID 2283021); conditions: primary human endothelial cells (HUVEC); actives raise or lower the signal;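 as to AC50: MIG protein level measured by immunoassay in the treated endothelial cultures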
How it was run: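 HUVEC primary endothelial cultures dosed with chemical; MIG quantified by ELISA at 24 h. Data fitted bidirectionally against DMSO control, with parallel SRB total-protein staining for cytotoxicity.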

[4] = BSK_3C_SRB: Viability Assessment in the BioMAP Diversity Plus: 3C Assay (AID 2283023); conditions: primary human endothelial cells (HUVEC);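 also: fitted both ways against DMSO so a hit may be signal rise or drop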
How it was run: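 Absorbance at 560 nm of sulforhodamine B-stained (0.1%) total protein served as a cytotoxicity readout in human umbilical vein endothelial cells, 24 h after chemical treatment. Signal was fitted bidirectionally relative to DMSO.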

[5] = read-out: Matrix Metallopeptidase 1 (MMP1), MMP1 (gene 4312); assay: BSK_BE3C_MMP1: BioMAP Diversity Plus: BE3C Assay for Matrix Metallopeptidase 1 (MMP1) Biomarker Activity (AID 2283024); conditions: primary human bronchial epithelial cells; actives raise or lower the signal
How it was run: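 Human primary bronchial epithelial cells (BE3C system) dosed for 24 h; MMP-1 quantified by ELISA. Bidirectional fit against DMSO; cytotoxicity tracked in parallel cultures by SRB total-protein staining.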

[6] = BSK_3C_Vis: BioMAP Diversity Plus: 3C Assay for Morphology Visualization (AID 2283025); conditions: primary human endothelial cells (HUVEC);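 also: fitted both ways so gain or loss versus DMSO counts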;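 as to AC50: light microscopy image of cell morphology used as background control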
How it was run: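 Human umbilical vein endothelial cell morphology was inspected by light microscopy 24 h after chemical dosing; scored bidirectionally relative to DMSO.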

[7] = read-out: Pselectin, SELP (gene 6403); assay: BSK_4H_Pselectin: BioMAP Diversity Plus: 4H Assay for Pselectin Biomarker Activity (AID 2283026); conditions: primary human endothelial cells (HUVEC); actives raise or lower the signal
How it was run: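 Primary human umbilical vein endothelial cells were treated 24 h, and cell-surface P-selectin was then quantified by ELISA. Bidirectional fit versus DMSO; cytotoxicity checked in parallel cultures by SRB total-protein staining.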

[8] = BSK_4H_SRB: Viability Assessment in the BioMAP Diversity Plus: 4H Assay (AID 2283027); conditions: primary human endothelial cells (HUVEC);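 also: cells exposed to compound for 24 h before staining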;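 as to AC50: curves fitted both ways versus DMSO so AC50 may be loss or gain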
How it was run: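 Human umbilical vein endothelial cells, 24 h after chemical dosing; total protein measured by 0.1% sulforhodamine B staining after 10% TCA fixation, read at 560 nm. Bidirectional fitting against DMSO.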

[9] = BSK_BE3C_SRB: Viability Assessment in the BioMAP Diversity Plus: BE3C Assay (AID 2283028); conditions: primary human bronchial epithelial cells
How it was run: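 Cells (human bronchial epithelial, primary) are treated with chemicals, and after 24 h the parallel cultures are fixed in 10% TCA. These are then stained with 0.1% SRB and read at 560 nm. Gain or loss of signal is fitted relative to DMSO.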

[10] = read-out: Thrombomodulin, THBD (gene 7056); assay: BSK_3C_Thrombomodulin: BioMAP Diversity Plus: 3C Assay for Thrombomodulin Biomarker Activity (AID 2283029); conditions: primary human endothelial cells (HUVEC); actives raise or lower the signal
How it was run: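 Human umbilical vein endothelial cells were exposed to chemicals for 24 h; cell-surface thrombomodulin quantified by ELISA, with bidirectional fitting against DMSO baseline.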

Measured: AC50

C=C(C)CN(CC)c1c([N+](=O)[O-])cc(C(F)(F)F)cc1[N+](=O)[O-]
active: [4] 30 µM | [6] 20 µM
not listed: [10]
inactive: all other assays above

Cc1c(COC(=O)[C@@H]2[C@H](/C=C(\Cl)C(F)(F)F)C2(C)C)cccc1-c1ccccc1
active: [1] 5.44 µM | [4] 11.7 µM | [6] 0.28 µM | [7] 12.3 µM | [10] 4.98 µM
inactive: all other assays above

N#CN=C1SCCN1Cc1ccc(Cl)nc1
not listed: [9] | [10]
inactive: all other assays above

CC(C)Oc1cccc(NC(=O)c2ccccc2C(F)(F)F)c1
active: [4] 11.6 µM
inactive: all other assays above

O=C(Nc1ccccc1-c1ccc(Cl)cc1)c1cccnc1Cl
active: [6] 39 µM
not listed: [10]
inactive: all other assays above

CCNC(=O)NC(=O)C(C#N)=NOC
not listed: [9]
inactive: all other assays above

Cc1cnc(C2=NC(C)(C(C)C)C(=O)N2)c(C(=O)O)c1 (stereo not drawn)
not listed: [9]
inactive: all other assays above

O=C1C2CC=CCC2C(=O)N1SC(Cl)(Cl)Cl (stereo not drawn)
active: [1] 36.7 µM | [5] 12.1 µM | [6] 39 µM | [7] 23.9 µM
inactive: [2] | [3] | [4] | [8]

CN/C(=N\[N+](=O)[O-])NCc1cnc(Cl)s1
inactive: all assays above

CCCN(CC)CC1COC2(CCC(C(C)(C)C)CC2)O1 (stereo not drawn)
active: [1] 6.16 µM
not listed: [9]
inactive: all other assays above

CCSC(=O)N1CCCCCC1
not listed: [10]
inactive: all other assays above

N#Cc1c(Cl)cccc1Cl
active: [1] 3.97 µM
inactive: all other assays above

CCNP(=S)(OC)O/C(C)=C/C(=O)OC(C)C (stereo not drawn)
not listed: [9]
inactive: all other assays above

C=CCOC(=O)C(C)(C)OC(=O)c1cc(-n2c(=O)cc(C(F)(F)F)n(C)c2=O)ccc1Cl
active: [1] 14.7 µM
not listed: [9] | [10]
inactive: all other assays above

CC(C)=CC1C(C(=O)OCc2coc(Cc3ccccc3)c2)C1(C)C (stereo not drawn)
active: [1] 7.53 µM | [2] 9.03 µM | [4] 13.7 µM | [6] 9.8 µM
not listed: [9]
inactive: all other assays above

COC(=O)c1c(C(F)F)nc(C(F)(F)F)c(C2=NCCS2)c1CC(C)C
active: [1] 25.2 µM | [4] 33.3 µM | [8] 36.5 µM
inactive: all other assays above

O=c1n(Cl)c(=O)n(Cl)c(=O)n1Cl
active: [1] 3.97 µM
not listed: [10]
inactive: all other assays above

COP(=O)(OC)O/C(C)=C/C(=O)N(C)C
not listed: [9] | [10]
inactive: all other assays above

CS(=O)(=O)c1ccc(C(=O)C2C(=O)CCCC2=O)c([N+](=O)[O-])c1
not listed: [9]
inactive: all other assays above

CCN(CC)C(=O)C(C)Oc1cccc2ccccc12 (stereo not drawn)
active: [4] 5.16 µM | [5] 5.25 µM | [6] 9.8 µM
not listed: [10]
inactive: all other assays above

COCc1cnc(C2=NC(C)(C(C)C)C(=O)N2)c(C(=O)O)c1 (stereo not drawn)
not listed: [9]
inactive: all other assays above

Nc1c(Cl)c(Cl)nc(C(=O)O)c1Cl
not listed: [9]
inactive: all other assays above

CS(=O)(=O)c1cc(C(F)(F)F)ccc1C(=O)c1cnoc1C1CC1
not listed: [9] | [10]
inactive: all other assays above

COc1cc(OC)nc(NC(=O)NS(=O)(=O)c2ncccc2OCC(F)(F)F)n1
not listed: [10]
inactive: all other assays above

COCC(C)N(C(=O)CCl)c1c(C)csc1C (stereo not drawn)
active: [6] 39 µM
inactive: [1] | [2] | [3] | [4] | [5] | [6] | [8] | [10]

CCOC(=O)C(C)OC(=O)c1cc(Oc2ccc(C(F)(F)F)cc2Cl)ccc1[N+](=O)[O-] (stereo not drawn)
active: [1] 3.97 µM | [4] 13.3 µM | [8] 13.1 µM
inactive: [2] | [3] | [5] | [6]

COP(=S)(OC)Oc1ccc([N+](=O)[O-])c(C)c1
active: [1] 20 µM | [4] 16.5 µM | [6] 39 µM
not listed: [9] | [10]
inactive: all other assays above

CC(C)N1C(=O)N(c2ccccc2)CSC1=NC(C)(C)C
active: [1] 31.8 µM | [2] 25.4 µM | [4] 27.2 µM | [5] 25.8 µM | [6] 16.3 µM | [7] 31.2 µM | [8] 31.2 µM
inactive: [3]

CCOc1nc(C(Cl)(Cl)Cl)ns1
active: [1] 13.8 µM
inactive: all other assays above

CCCCOCN(C(=O)CCl)c1c(CC)cccc1CC
active: [1] 31 µM | [2] 34.5 µM | [3] 32.9 µM | [4] 28.5 µM | [5] 33.2 µM | [6] 29.4 µM | [7] 21.9 µM | [8] 28.2 µM | [10] 8.66 µM

O=P(O)(O)CCCl
not listed: [9] | [10]
inactive: all other assays above

COC(=O)NC(=S)Nc1ccccc1NC(=S)NC(=O)OC
active: [1] 14.2 µM | [10] 10.8 µM
inactive: all other assays above

CNC(=O)Oc1cccc2ccccc12
active: [4] 12.4 µM | [6] 13.7 µM | [7] 16.7 µM
not listed: [10]
inactive: all other assays above

CC(C)N1C(=O)c2ccccc2NS1(=O)=O
not listed: [9]
inactive: all other assays above

CCOc1cc(C(C)(C)C)ccc1C1COC(c2c(F)cccc2F)=N1 (stereo not drawn)
active: [1] 29.8 µM | [2] 23.9 µM | [3] 32.1 µM | [4] 15.1 µM | [5] 10.3 µM | [6] 22 µM | [8] 27.6 µM

CCN(CC)c1nc(C)cc(OP(=S)(OC)OC)n1
active: [4] 29.4 µM | [5] 20 µM
not listed: [9] | [10]
inactive: all other assays above
